# Cycloheximide cs – counter-screen for Shiga toxin inhibitors: cycloheximide protein synthesis inhibition; max response, %; cell reporter, cycloheximide protein synthesis inhibition counterscreen; 300,000 compounds, 12% hits; in the data active = max response mostly above about 13%, no sharp cut-off; inactive = mostly below about 14%; note: read at 38.3 µM for the half of the compounds with a filed dose; 0% is about no effect
# Shiga inhibitor – inhibitors of Shiga toxin in Vero cells. Vero cells, Shiga toxin protein synthesis inhibition reporter. inhibition, % at 38.7 µM. 290,000 compounds, 9.2% hits. AID 2315; in the data active = inhibition mostly above about 28%, no sharp cut-off; inactive = mostly below about 43%; note: 0% is about no effect
# Pf growth 96h – P. falciparum growth inhibition at 96 hours | Potency, µM (top dose mostly 28.7 µM), inactives show top-dose activity change, negative = inhibition, usual class: inhibitors | 320,000 compounds, 6.9% hits | P. falciparum luciferase reporter growth, 96 h; note: potency is the fitted concentration of half-maximal effect; % is set by controls: 0 for no effect and ±100 for the full control effect
#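 96 h incubation, 37 C, 5% CO2, of luciferase-reporter P. falciparum-infected RBCs (2% hematocrit, 0.05% parasitemia final) with test compounds; endpoint luminescence.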
# Pf growth 48h – P. falciparum growth inhibition at 48 hours (one generation); P. falciparum luciferase growth in erythrocytes, 48 h; Potency, µM (titrated, usually from 28.7 µM), for the others: at the top dose activity change, negative = inhibition, most hits filed as inhibitors; 310,000 compounds, 5.9% hits; AID 504832; note: potency is the fitted concentration of half-maximal effect; % is set by controls: 0 for no effect and ±100 for the full control effect
#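 Luminescence readout; reporter = integrated firefly luciferase in P. falciparum. RBC culture at 2% hematocrit, 0.1% parasitemia final, 37 C/5% CO2; decreased signal taken as growth inhibition.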
# * hit, by the source's call; ? = inconclusive; / = no result given; [ ] = dose if it differs, or a comment. A selection: hits, their analogues and other compounds. The true share with any hit is near 21%. Unless noted, calls come from the whole dose curve; as a rule, active = well fitted inhibition curve with a large enough effect; inconclusive = small, poorly fitted or top-dose-only effect, or another doubt; inactive = no such curve, though single readings can be large or run the other way.
SMILES,Cycloheximide cs,Shiga inhibitor,Pf growth 96h,Pf growth 48h
CCCCOCCCN1CC(=O)N2[C@@H](Cc3c([nH]c4ccccc34)C2(C)C)C1=O,-3,-3,9.3µM*,?
CCCc1c(C)c2cccc(C)c2[nH]c1=O,-1,15,-9%,1%
CCOC(=O)c1ccccc1NC(=O)Cc1sc(-c2cccnc2)nc1-c1ccc(C)cc1,-3,-2,2.6µM*,4.1µM*
Cc1cc(OCC(F)(F)C(F)(F)C(F)(F)C(F)F)nc(N)n1,46*,78*,48%,?
COc1ccccc1C(=O)Nc1ccnn1C1CCN(Cc2ncc[nH]2)CC1,12,-4,?,13%
CN(C)C1=NC[C@H](Cc2ccccc2)N1CCC1CCCC1,/,/,?,10µM*
CCc1nc2sc3c(c2c(=O)n1CCO)CCC3,-1,-4,-1%,1%
CN1CCN(C(=O)NCC23CC4CC(CC(C4)C2)C3)CC1,1,-4,-11%,9%
N#Cc1c(NC(=O)COC(=O)c2ccc(O)cc2O)sc2c1CCC2,/,/,?,16%
Brc1ccc(C[n+]2ccccc2)cc1,/,/,7.4µM*,2.9µM*
CN(C)CCCNC(CC(=O)Nc1cccc([N+](=O)[O-])c1)C(=O)O (stereo not drawn),-5,-10,12%,-13%
O=[N+]([O-])c1ccc(NC(=S)N/C(=N/CS(=O)(=O)c2ccccc2)c2ccccc2)cc1,28*,56*,?,-30%
COc1ccc(CCNC(=O)c2ccc(CNS(=O)(=O)c3cc(C)ccc3C)cc2)cc1OC,1,-11,5.2µM*,/
CCOc1cc(N2CCOCC2)c(OCC)cc1NC(=O)CN1C(=O)N(C)C2(CCCCC2)C1=O,/,/,-19%,29%
NS(=O)(=O)c1ccc(CNC(=O)Cc2ccc(S(=O)(=O)N3CCOCC3)s2)cc1,/,/,-2%,3%
Cc1c(C(c2cccc(Br)c2)c2c(C)n(C)n(-c3ccccc3)c2=O)c(=O)n(-c2ccccc2)n1C,-3,-4,0%,?
Cc1ccc2nc(C)cc(N/N=C/c3cccc(O)c3)c2c1,1,11,-39%,?
COC(=O)CCCc1nc2ccccc2s1,25,33*,111%,-19%
C=CCOc1ccc(/C=C/C(=O)OCC(=O)NCCCc2ccccc2)cc1,/,/,26%,-17%
Nc1ccccc1SCC(=O)Nc1ccc2c(c1)OCCO2,37*,87*,25%,112%
O=C(Nc1ccccc1Cl)c1ccc(COc2ccc3c(c2)CCC3)cc1,25*,60*,83%,44%
COc1ccc2nc(SCC(=O)NCc3ccc(OC)c(OC)c3)[nH]c2c1,-5,-15,16%,9%
COC(=O)C1CCN(C(=O)COC(=O)CSc2ccc(C(N)=O)cc2[N+](=O)[O-])CC1,/,/,-1%,21%
CC1CCN(c2nc3c(c(=O)[nH]c(=O)n3C)n2Cc2ccccc2Cl)CC1,-2,-4,9.3µM*,-22%
CCn1nc(CC(C)C)cc1C(=O)N1CCCC(Nc2ccc(OC)cc2)C1 (stereo not drawn),-4,0,?,12%
SMILES,Cycloheximide cs,Shiga inhibitor,Pf growth 96h,Pf growth 48h
Cc1ccc(C(=O)Nc2c(-c3cccs3)nc3cc(C)ccn23)cc1,13,16,14%,?
Nc1ccc2nc[nH]c2c1,-4,-25,2%,4%
CC(=O)CN1C(=O)NC(c2ccccc2)(c2ccccc2)C1=O,-1,4,18%,19%
Cc1ccc(N(CC(=O)Nc2cc(Cl)ccc2Oc2ccccc2)S(C)(=O)=O)c(C)c1,15,3,12µM*,/
CCc1nnc(NC(=O)CCC(=O)N2CCN(c3cccc(Cl)c3)CC2)s1,-5,-11,-27%,-2%
CC1CCCCN1S(=O)(=O)c1ccc(S(=O)(=O)N(Cc2ccccc2)Cc2ccco2)cc1 (stereo not drawn),-3,16,10µM*,10µM*
COc1cc(OC)cc(-c2nnc(SCC(=O)N3CCOCC3)o2)c1,-3,-4,3%,3.7µM*
O=C(Nc1nc(-c2ccccc2)cs1)C1CCCO1 (stereo not drawn),38*,111*,?,100%
COc1cc(C2CC(=O)N(c3ccc(C)cc3)C(=O)C2)cc(OC)c1OC,2,1,-1%,?
O=C(/C=C/c1ccc(Cl)cc1)Nc1ccccc1N1CCOCC1,1,11,15µM*,34%
Cn1c(C(=O)NCC2CCCO2)cc2oc3ccccc3c21 (stereo not drawn),35*,103*,86%,87%
CCOC(=O)c1cc2c(nc1C)-c1cc(Cl)cc(Cl)c1OC2O (stereo not drawn),-1,-8,4.7µM*,6.6µM*
O=C1C2C3C=CC(CO)(O3)C2C(=O)N1c1ccccc1-c1ccccc1 (stereo not drawn),-5,-1,5.9µM*,?
CC(C)c1ccc(C(=O)NCc2ccc(Cl)cc2)cc1,74*,141*,0%,44%
COc1ccc(/C(C)=N/NC(=O)CNC(=O)/C=C\c2ccco2)cc1,-1,-15,?,21%
COc1cc(/C(C)=N\NC(=O)CSc2nc3ccccc3n2C)ccc1O,1,-11,-3%,-16%
C=COCCNC(=S)N1CCOCCOCCN(C(=S)NCCOC=C)CCOCC1,-11,8,12%,?
O=C(COc1ccc(F)cc1)NCC1CCCO1 (stereo not drawn),18,-19,1.7µM*,29%
CC(Sc1ccc2c(c1)OCCO2)C(=O)Nc1ccc(N2CCOCC2)cc1 (stereo not drawn),31,18,95%[5.75 µM],-30%[5.75 µM]
Cc1ccc(-c2nn(Cc3ccccc3)cc2C(=O)N2CCN(c3ccccn3)CC2)cc1,/,/,?,13µM*
CC(C)NC(=O)CCCN1C(=O)c2ccccc2Sc2ncccc21,-1,-6,0.26µM*,12%
Cc1cc(C)n(-c2ccc(NC(=O)C3CCCCN3C(=O)c3sccc3C)cc2)n1 (stereo not drawn),4,-25,15µM*,-11%
CCN1C(=O)[C@@H]2[C@@H](c3ccc(-c4ccc(OC)cc4)cc3)N3CCCC[C@@]3(C(=O)OC)[C@@H]2C1=O,/,/,5.2µM*,10µM*
Clc1ccc(-c2ccc(CN3CCCCC3)o2)cc1,25*,39*,?,-11%
CCn1nc(C)c(/C=N/NC(=O)c2ccoc2C)c1C,25*,70,357%,207%
SMILES,Cycloheximide cs,Shiga inhibitor,Pf growth 96h,Pf growth 48h
CCN(CC)CC(=O)Nc1c(C#N)cnn1-c1ccccc1,1,-6,26%,4%
O=c1c2ccccc2nc(/C=C/c2ccccc2)n1CCc1ccccc1,-6,-9,4.7µM*,?
COc1cc(Nc2cc(C)nc3ncnn23)cc(OC)c1OC,-5,20,?,9.3µM*
Cc1ccc(CNC(=O)CCNS(=O)(=O)c2cccc3nsnc23)cc1,-7,-2,2%,1%
COC(=O)c1c(C(=O)OC)c(-c2ccc(Cl)cc2)n2c1CS(=O)(=O)C2,-3,-10,?,1.5µM*
COc1ccc(S(=O)(=O)NCc2ccc(C(=O)N3CCc4ccccc4C3)cc2)cc1,-4,-3,6.6µM*,?
O=[N+]([O-])c1cccc(NC2=NCCC2)c1,-4,-5,?,4%
